Measurements from paper PMC7862700, “An all-to-all approach to the identification of sequence-specific readers for epigenetic DNA modifications on cytosine”.

Tests used:
Assay in all cases: DAPPL (digital affinity profiling via proximity ligation, sequencing); 10 mM Tris-HCl pH 7.5, 50 mM NaCl, 1 mM DTT, 4% glycerol, room temperature, 30 min; GST-TFs on glutathione beads, 16-mer random dsDNA library, 0.1% formaldehyde crosslink after washing; high values mean tight binding
FLI1 = biological target: T1, FLI1 (Homo sapiens, UniProt Q01543 1-452); conditions: protein: recombinant; tags: N-terminal GST; dsDNA, one strand shown
T1 sequence: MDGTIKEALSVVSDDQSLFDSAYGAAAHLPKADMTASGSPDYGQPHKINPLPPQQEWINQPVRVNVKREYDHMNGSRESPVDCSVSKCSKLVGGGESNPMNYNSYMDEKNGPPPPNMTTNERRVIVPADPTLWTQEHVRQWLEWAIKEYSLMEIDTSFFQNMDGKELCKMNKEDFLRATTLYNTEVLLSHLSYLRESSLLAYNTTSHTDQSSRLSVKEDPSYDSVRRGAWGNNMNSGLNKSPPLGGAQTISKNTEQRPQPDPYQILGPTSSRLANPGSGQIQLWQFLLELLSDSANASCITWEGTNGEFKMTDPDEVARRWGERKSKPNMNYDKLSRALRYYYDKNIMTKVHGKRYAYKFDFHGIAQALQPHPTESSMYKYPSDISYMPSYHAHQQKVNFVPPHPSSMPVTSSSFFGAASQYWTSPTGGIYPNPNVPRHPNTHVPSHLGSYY
Method in brief: (§1)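 A tag-only sample was pooled with DNA-barcoded human transcription factors that had been expressed in yeast as GST fusions and captured on glutathione beads. The pools were incubated for 30 min at room temperature with 200 nmole of a random double-stranded 16-mer DNA library in Tris/NaCl/DTT/glycerol buffer, then washed, crosslinked with 0.1% formaldehyde, proximity-ligated (BsaI/T4 ligase, 1 h, 37 °C), PCR-amplified and sequenced on an Illumina NextSeq500. Binding signal is each hexamer's read frequency for a factor divided by its frequency for the tag-only sample.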

ELK1 = biological target: T2, ELK1 (Homo sapiens, UniProt P19419 1-428); conditions: protein: recombinant; tags: N-terminal GST; dsDNA, one strand shown
T2 sequence: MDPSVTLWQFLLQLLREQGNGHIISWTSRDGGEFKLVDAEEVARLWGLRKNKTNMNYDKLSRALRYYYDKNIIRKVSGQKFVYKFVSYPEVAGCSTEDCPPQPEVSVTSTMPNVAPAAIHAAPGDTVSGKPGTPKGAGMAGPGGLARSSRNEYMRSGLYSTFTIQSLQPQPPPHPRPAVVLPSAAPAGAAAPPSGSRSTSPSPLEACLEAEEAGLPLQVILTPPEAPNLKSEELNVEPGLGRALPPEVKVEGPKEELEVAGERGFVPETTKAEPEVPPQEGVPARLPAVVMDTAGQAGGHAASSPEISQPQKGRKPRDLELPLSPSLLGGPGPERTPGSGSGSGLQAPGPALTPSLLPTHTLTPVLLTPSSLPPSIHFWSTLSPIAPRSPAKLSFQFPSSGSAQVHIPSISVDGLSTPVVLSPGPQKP
Method in brief: as §1

GABPA = biological target: T3, GABPA (Homo sapiens, UniProt Q06546 1-454); conditions: protein: recombinant; tags: N-terminal GST; dsDNA, one strand shown
T3 sequence: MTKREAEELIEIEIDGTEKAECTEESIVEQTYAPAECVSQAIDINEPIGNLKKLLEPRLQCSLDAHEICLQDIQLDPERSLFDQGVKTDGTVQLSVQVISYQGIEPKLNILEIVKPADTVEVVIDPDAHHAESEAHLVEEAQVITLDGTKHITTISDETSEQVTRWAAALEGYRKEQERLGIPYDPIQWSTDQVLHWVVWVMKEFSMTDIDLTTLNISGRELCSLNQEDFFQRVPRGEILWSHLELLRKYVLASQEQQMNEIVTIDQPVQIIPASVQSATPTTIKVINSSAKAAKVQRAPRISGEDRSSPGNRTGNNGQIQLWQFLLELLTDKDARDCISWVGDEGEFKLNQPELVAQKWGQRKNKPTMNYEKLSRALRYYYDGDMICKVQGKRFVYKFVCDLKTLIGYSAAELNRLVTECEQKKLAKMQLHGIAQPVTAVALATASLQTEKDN
Method in brief: as §1

ERG = biological target: T4, ERG (Homo sapiens, UniProt P11308 1-479); conditions: protein: recombinant; tags: N-terminal GST; dsDNA, one strand shown
T4 sequence: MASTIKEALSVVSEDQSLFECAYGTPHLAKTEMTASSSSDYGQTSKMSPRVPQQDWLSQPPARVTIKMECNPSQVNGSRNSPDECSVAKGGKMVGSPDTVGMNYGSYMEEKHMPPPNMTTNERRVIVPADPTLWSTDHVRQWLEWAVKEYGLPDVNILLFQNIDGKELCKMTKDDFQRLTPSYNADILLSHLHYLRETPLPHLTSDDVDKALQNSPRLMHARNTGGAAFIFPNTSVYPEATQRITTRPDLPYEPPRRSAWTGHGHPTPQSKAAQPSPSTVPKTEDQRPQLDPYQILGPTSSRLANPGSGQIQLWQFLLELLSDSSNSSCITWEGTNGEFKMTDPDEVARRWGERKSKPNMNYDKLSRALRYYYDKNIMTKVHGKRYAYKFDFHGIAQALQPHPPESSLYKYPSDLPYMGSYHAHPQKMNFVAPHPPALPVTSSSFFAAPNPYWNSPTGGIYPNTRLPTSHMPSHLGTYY
Method in brief: as §1

ELF1 = ELF1 (Homo sapiens, UniProt P32519 1-619); conditions: protein: recombinant; tags: N-terminal GST; dsDNA, one strand shown
ELF1, sequence (P32519 whole entry): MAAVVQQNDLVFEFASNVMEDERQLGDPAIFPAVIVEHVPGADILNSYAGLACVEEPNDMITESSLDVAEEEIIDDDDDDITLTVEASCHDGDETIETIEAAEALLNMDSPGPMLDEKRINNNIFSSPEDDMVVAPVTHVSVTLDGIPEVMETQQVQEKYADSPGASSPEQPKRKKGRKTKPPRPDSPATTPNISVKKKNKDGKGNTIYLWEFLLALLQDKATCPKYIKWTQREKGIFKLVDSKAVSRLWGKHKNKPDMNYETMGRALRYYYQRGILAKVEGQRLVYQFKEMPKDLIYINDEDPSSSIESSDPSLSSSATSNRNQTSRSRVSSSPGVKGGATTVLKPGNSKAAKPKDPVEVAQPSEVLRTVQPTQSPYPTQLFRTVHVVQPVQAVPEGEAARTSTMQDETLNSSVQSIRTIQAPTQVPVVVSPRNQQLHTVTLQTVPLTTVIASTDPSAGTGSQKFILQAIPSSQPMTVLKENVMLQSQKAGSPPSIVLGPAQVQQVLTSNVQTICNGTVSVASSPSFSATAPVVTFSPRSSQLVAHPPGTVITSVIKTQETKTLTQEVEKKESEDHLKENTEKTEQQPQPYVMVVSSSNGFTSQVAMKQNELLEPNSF
Method in brief: as §1

EHF = biological target: T5, EHF (Homo sapiens, UniProt Q9NZC4 1-300); conditions: protein: recombinant; tags: N-terminal GST; dsDNA, one strand shown
T5 sequence: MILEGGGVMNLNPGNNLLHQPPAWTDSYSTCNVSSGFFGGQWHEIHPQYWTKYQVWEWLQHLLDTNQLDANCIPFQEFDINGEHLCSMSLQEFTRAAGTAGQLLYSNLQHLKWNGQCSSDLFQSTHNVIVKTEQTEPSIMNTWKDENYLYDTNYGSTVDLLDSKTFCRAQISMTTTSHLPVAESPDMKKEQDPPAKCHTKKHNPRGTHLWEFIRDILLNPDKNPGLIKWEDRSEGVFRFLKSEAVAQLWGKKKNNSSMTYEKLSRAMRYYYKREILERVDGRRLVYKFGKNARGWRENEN
Method in brief: as §1

SPI1 = SPI1 (Homo sapiens, UniProt P17947 1-270); conditions: protein: recombinant; tags: N-terminal GST; dsDNA, one strand shown
Method in brief: as §1

SPIB = SPIB (Homo sapiens, UniProt Q01892 1-262); conditions: protein: recombinant; tags: N-terminal GST; dsDNA, one strand shown
SPIB, sequence (Q01892 whole entry): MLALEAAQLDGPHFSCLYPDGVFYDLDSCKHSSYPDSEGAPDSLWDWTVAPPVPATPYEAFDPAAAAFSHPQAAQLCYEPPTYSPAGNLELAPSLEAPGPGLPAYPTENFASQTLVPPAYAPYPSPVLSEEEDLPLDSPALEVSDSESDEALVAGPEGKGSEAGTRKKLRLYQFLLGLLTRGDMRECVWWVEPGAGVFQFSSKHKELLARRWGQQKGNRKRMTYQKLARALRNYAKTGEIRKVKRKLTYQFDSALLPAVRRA
Method in brief: as §1

ELK3 = biological target: T6, ELK3 (Homo sapiens, UniProt P41970 1-407); conditions: protein: recombinant; tags: N-terminal GST; dsDNA, one strand shown
T6 sequence: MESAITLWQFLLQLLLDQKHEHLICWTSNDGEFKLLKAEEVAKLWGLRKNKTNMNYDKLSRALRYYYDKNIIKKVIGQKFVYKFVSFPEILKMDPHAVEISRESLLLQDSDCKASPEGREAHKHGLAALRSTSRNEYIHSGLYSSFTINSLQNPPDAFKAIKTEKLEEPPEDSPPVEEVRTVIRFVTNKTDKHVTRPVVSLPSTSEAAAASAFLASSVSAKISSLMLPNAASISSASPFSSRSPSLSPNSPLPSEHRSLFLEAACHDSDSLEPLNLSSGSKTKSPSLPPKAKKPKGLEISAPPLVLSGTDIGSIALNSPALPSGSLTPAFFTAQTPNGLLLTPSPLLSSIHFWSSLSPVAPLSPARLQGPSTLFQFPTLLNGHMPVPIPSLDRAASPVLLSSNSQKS
Method in brief: as §1

FEV = biological target: T7, FEV (Homo sapiens, UniProt Q99581 1-238); conditions: protein: recombinant; tags: N-terminal GST; dsDNA, one strand shown
T7 sequence: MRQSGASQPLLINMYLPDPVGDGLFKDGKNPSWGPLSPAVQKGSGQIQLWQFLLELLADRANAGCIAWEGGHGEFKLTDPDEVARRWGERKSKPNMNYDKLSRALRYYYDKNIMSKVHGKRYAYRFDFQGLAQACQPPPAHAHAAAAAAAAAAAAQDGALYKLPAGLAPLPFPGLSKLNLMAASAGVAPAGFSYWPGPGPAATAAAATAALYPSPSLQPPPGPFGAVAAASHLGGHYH
Method in brief: as §1

ETV5 = ETV5 (Homo sapiens, UniProt P41161 1-510); conditions: protein: recombinant; tags: N-terminal GST; dsDNA, one strand shown
ETV5, sequence (P41161 whole entry): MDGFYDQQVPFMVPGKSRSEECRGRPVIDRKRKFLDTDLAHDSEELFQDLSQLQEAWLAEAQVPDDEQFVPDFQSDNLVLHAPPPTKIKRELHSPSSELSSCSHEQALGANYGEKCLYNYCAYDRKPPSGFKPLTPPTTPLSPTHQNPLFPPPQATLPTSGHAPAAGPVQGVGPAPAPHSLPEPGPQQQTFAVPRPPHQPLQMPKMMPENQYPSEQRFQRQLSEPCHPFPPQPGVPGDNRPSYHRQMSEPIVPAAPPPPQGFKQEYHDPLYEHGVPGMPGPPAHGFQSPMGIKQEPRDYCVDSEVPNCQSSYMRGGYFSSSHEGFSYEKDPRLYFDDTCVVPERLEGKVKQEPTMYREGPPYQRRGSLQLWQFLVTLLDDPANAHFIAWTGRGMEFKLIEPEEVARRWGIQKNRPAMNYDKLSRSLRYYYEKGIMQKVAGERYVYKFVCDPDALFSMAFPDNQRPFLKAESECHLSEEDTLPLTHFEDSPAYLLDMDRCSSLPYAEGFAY
Method in brief: as §1

HSF1 = HSF1 (Homo sapiens, UniProt Q00613 1-529); conditions: protein: recombinant; tags: N-terminal GST; chain copies: 3; dsDNA, one strand shown
HSF1, sequence (Q00613 whole entry): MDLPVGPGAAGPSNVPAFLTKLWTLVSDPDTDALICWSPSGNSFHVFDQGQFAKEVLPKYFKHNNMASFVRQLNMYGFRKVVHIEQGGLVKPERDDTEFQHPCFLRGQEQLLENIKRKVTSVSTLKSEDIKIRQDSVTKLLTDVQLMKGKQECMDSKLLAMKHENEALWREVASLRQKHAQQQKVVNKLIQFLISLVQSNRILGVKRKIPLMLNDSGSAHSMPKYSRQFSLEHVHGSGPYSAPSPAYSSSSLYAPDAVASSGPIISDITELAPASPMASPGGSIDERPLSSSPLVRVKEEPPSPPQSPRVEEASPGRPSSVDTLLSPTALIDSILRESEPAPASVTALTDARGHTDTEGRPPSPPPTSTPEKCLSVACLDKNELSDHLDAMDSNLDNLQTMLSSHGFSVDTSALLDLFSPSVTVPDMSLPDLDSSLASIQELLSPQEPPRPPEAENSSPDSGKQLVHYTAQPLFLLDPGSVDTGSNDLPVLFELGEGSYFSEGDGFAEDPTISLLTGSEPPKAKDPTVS
Method in brief: as §1

SPIC = biological target: T8, SPIC (Homo sapiens, UniProt Q8N5J4 1-248); conditions: protein: recombinant; tags: N-terminal GST; dsDNA, one strand shown
T8 sequence: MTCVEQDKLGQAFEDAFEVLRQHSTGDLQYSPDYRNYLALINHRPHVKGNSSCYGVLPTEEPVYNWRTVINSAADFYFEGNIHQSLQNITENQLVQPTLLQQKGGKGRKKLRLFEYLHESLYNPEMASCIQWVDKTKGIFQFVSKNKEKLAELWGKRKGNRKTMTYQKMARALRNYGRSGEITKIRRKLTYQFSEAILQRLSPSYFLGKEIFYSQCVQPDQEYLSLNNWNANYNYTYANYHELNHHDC
Method in brief: as §1

ELF4 = ELF4 (Homo sapiens, UniProt Q99607 1-663); conditions: protein: recombinant; tags: N-terminal GST; dsDNA, one strand shown
ELF4, sequence (Q99607 whole entry): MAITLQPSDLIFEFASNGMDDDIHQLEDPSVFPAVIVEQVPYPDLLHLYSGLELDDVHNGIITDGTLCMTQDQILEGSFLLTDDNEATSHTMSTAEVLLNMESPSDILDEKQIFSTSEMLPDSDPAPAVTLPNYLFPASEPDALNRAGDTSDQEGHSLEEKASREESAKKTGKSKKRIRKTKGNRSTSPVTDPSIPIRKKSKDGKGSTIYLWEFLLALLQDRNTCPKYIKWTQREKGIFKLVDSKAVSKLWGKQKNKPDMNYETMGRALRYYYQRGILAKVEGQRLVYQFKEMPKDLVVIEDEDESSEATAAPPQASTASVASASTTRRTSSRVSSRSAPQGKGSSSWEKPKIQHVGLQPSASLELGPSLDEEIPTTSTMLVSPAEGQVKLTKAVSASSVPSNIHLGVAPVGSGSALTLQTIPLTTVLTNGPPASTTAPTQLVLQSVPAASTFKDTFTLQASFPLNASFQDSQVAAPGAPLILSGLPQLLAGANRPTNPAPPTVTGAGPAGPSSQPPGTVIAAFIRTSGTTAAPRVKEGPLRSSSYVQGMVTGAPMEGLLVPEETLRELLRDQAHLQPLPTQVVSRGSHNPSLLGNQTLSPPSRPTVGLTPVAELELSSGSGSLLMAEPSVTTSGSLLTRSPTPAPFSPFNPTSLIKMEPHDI
Method in brief: as §1

ELK4 = biological target: T9, ELK4 (Homo sapiens, UniProt P28324-2 1-405); conditions: protein: recombinant; tags: N-terminal GST; dsDNA, one strand shown
T9 sequence: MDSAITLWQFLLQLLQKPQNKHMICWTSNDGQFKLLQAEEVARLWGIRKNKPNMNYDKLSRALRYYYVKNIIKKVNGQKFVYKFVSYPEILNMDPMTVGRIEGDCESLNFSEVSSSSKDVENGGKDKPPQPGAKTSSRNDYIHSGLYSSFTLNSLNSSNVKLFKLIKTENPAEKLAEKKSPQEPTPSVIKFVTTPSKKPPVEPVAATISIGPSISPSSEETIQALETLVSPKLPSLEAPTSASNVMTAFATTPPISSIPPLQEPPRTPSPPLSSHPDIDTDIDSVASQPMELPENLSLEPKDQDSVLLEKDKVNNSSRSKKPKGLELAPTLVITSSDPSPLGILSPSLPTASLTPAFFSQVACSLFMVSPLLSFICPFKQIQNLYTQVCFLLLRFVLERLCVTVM
Method in brief: as §1

ETV2 = biological target: T10, ETV2 (Homo sapiens, UniProt O00321 1-342); conditions: protein: recombinant; tags: N-terminal GST; dsDNA, one strand shown
T10 sequence: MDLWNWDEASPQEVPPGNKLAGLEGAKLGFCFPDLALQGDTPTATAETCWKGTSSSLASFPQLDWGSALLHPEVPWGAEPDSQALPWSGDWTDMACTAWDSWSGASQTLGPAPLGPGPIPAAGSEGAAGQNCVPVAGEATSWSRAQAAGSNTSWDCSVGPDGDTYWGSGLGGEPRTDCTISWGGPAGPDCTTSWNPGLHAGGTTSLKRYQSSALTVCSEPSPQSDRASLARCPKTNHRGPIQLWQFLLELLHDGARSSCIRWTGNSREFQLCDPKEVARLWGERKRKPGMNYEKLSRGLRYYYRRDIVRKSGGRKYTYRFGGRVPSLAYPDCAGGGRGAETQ
Method in brief: as §1

ELF3 = biological target: T11, ELF3 (Homo sapiens, UniProt P78545 1-371); conditions: protein: recombinant; tags: N-terminal GST; dsDNA, one strand shown
T11 sequence: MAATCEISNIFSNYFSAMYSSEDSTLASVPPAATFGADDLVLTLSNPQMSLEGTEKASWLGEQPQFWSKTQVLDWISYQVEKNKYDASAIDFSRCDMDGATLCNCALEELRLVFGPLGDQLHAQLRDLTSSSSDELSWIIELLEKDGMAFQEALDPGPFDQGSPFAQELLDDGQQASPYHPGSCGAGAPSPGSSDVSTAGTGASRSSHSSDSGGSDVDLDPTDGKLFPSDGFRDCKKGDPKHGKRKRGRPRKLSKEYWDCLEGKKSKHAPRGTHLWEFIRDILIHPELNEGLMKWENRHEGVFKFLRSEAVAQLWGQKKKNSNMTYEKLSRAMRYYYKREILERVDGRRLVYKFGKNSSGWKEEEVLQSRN
Method in brief: as §1

ETV1 = ETV1 (Homo sapiens, UniProt P50549 1-477); conditions: protein: recombinant; tags: N-terminal GST; dsDNA, one strand shown
ETV1, sequence (P50549 whole entry): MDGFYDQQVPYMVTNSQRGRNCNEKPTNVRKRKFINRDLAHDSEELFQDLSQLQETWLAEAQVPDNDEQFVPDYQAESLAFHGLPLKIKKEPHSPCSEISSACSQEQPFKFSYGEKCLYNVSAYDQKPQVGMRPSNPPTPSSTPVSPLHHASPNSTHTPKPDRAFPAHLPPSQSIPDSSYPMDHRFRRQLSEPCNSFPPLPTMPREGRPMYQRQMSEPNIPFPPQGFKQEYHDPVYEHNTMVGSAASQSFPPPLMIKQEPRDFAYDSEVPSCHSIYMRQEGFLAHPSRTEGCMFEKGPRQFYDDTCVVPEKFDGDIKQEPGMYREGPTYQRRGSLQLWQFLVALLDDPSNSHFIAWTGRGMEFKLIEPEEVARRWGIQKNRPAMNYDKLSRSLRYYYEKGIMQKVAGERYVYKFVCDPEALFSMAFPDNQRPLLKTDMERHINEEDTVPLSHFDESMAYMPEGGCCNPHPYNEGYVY
Method in brief: as §1

## CGACCC
FLI1
  binding signal: 1.42 fold enrichment (6-mer frequency, TF over GST control)
ELK1
  binding signal: 1.46 fold enrichment (6-mer frequency, TF over GST control)
GABPA
  binding signal: 1.44 fold enrichment (6-mer frequency, TF over GST control)
ERG
  binding signal: 1.22 fold enrichment (6-mer frequency, TF over GST control)
ELF1
  binding signal: 1.26 fold enrichment (6-mer frequency, TF over GST control)
EHF
  binding signal: 1.29 fold enrichment (6-mer frequency, TF over GST control)
SPI1
  binding signal: 1.23 fold enrichment (6-mer frequency, TF over GST control)
SPIB
  binding signal: 1.21 fold enrichment (6-mer frequency, TF over GST control)
ELK3
  binding signal: 1.37 fold enrichment (6-mer frequency, TF over GST control)
FEV
  binding signal: 1.17 fold enrichment (6-mer frequency, TF over GST control)
ETV5
  binding signal: 1.3 fold enrichment (6-mer frequency, TF over GST control)
HSF1
  binding signal: 1.03 fold enrichment (6-mer frequency, TF over GST control)
SPIC
  binding signal: 1.23 fold enrichment (6-mer frequency, TF over GST control)
ELF4
  binding signal: 1.31 fold enrichment (6-mer frequency, TF over GST control)
ELK4
  binding signal: 1.17 fold enrichment (6-mer frequency, TF over GST control)
ETV2
  binding signal: 1.39 fold enrichment (6-mer frequency, TF over GST control)
ELF3
  binding signal: 1.2 fold enrichment (6-mer frequency, TF over GST control)
ETV1
  binding signal: 1.23 fold enrichment (6-mer frequency, TF over GST control)
